Shh pathway inh = Hedgehog pathway signaling inhibitors, primary screen, luminescence, Shh-LIGHT2 cells, Gli-luciferase; hit rate 2.1% among 22,000; AID 2313, 2010; inhibition, % (test concentration not listed); Shh-LIGHT2 Gli-luciferase reporter, 30 h;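 active = mean inhibition across valid replicates above about 65%, limit read from the data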;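 also: pathway switched on by Shh-conditioned medium diluted 1 in 25 in low serum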
MITF inhib = inhibitors of MITF, primary screen, MITF inhibitor project, cell-based, luminescence; AID 2240, 2010; inhibition, % (concentration not given with the values); TRPM1 promoter luciferase, 24 h; hit rate 0.28% among 37,000; in the data active = inhibition above about 85%;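 also: human melanocyte line stably carrying TRPM1 promoter luciferase reporter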
NOMO-1 viab = NOMO-1 AML cell viability reduction, primary screen, STK33 inhibitor project, CellTiter-Glo luminescence. NOMO-1 AML viability, 72 h. inhibition, % (concentration not given with the values). hit rate 7.5% among 37,000. AID 2330, 2010; in the data active = inhibition above about 80%
Each line names hits and unclear results; the compound was inactive in the other large screens. This is a sample that favours compounds with a hit; in the whole collection about 7.8% have one here.

Cc1cc(Br)c2c(c1)C(O)(CC(=O)c1ccco1)C(=O)N2C (configuration not stated)	NOMO-1 viab 121.9 (no result: Shh pathway inh)
C[C@H](CO)N1C[C@H](C)[C@H](CN(C)Cc2ccncc2)Oc2ccc(NC(=O)NC3CCCCC3)cc2C1=O	NOMO-1 viab 105
O=C(COC(=O)c1ccc(Br)cc1)c1ccc(Br)cc1	none (no result: Shh pathway inh)
COc1ccc(NC(=O)Nc2ccc3c(c2)C(=O)N([C@H](C)CO)C[C@@H](C)[C@@H](CN(C)Cc2ccc(Oc4ccccc4)cc2)O3)cc1	Shh pathway inh 96, NOMO-1 viab 122
Cc1ccc(S(=O)(=O)N(C)C[C@H]2Oc3ccc(NC(=O)NC4CCCCC4)cc3CC(=O)N([C@H](C)CO)C[C@H]2C)cc1	none
Cc1cc(C(=O)Nc2cccc3c2O[C@H](CN(C)Cc2ccc(C(=O)Nc4ccccc4N)cc2)[C@@H](C)CN([C@H](C)CO)C3=O)n(C)n1	none (no result: Shh pathway inh)
COc1ccc(S(=O)(=O)Nc2ccc3c(c2)C(=O)N([C@H](C)CO)C[C@H](C)[C@@H](CN(C)C(=O)Nc2ccc(F)cc2)OCCCC[C@@H](C)O3)cc1	Shh pathway inh 74.1
O=C(CC1(O)C(=O)N(Cc2ccccc2)c2ccccc21)c1cc2ccccc2oc1=O (configuration not stated)	NOMO-1 viab 105 (no result: Shh pathway inh)
CC(CNC1CCCCC1)OC(=O)c1ccccc1 (configuration not stated)	none
C[C@H](CO)N1C[C@H](C)[C@H](CN(C)Cc2ccncc2)Oc2c(NC(=O)c3nc4ccccc4s3)cccc2C1=O	NOMO-1 viab 88.5
COc1ccc(N(CC(=O)Nc2ccc(I)cc2)S(C)(=O)=O)cc1OC	none (no result: Shh pathway inh)
C[C@@H]1CN([C@H](C)CO)C(=O)Cc2cc(NC(=O)Nc3ccc(F)cc3)ccc2O[C@@H]1CN(C)S(=O)(=O)c1ccc(Cl)cc1	none
O=S(=O)(/N=S1/CCC2(C1)OCCO2)c1cc(C(F)(F)F)cc(C(F)(F)F)c1 (configuration not stated)	none
C[C@H](CO)N1C[C@H](C)[C@@H](CN(C)S(=O)(=O)c2cccs2)Oc2ccc(NC(=O)Nc3ccc(C(F)(F)F)cc3)cc2C1=O	NOMO-1 viab 92.0
COc1ccc(NC(=O)Nc2ccc3c(c2)C(=O)N([C@@H](C)CO)C[C@@H](C)[C@@H](CN(C)Cc2ccc(-c4ccccc4)cc2)O3)cc1	NOMO-1 viab 116
C[C@@H]1CN([C@H](C)CO)C(=O)Cc2cc(NS(=O)(=O)c3ccccc3)ccc2O[C@H]1CN(C)Cc1ccc(Oc2ccccc2)cc1	none
C[C@H]1CN([C@@H](C)CO)C(=O)c2cccc(NC(=O)Nc3ccc(C(F)(F)F)cc3)c2O[C@H]1CN(C)S(=O)(=O)c1cccs1	NOMO-1 viab 90.5
C/C=C(/C)C(=O)O[C@H]1[C@H](OC(=O)/C=C/c2ccccc2)[C@@]23C(CC1(C)C)[C@]1(CCC4[C@@]5(C)CC[C@H](O[C@@H]6O[C@H](C(=O)O)[C@@H](O)[C@H](O[C@@H]7O[C@H](CO)[C@H](O)[C@H](O)[C@H]7O[C@@H]7O[C@@H](C)[C@H](O)[C@@H](O)[C@H]7O[C@@H]7OC[C@](O)(CO)[C@H]7O)[C@H]6O[C@@H]6O[C@H](CO)[C@H](O)[C@H](O)[C@H]6O)C(C)(C)C5CC[C@@]4(C)[C@]1(C)C[C@H]2O)O[C@H]3O (some centres not stated)	Shh pathway inh 88, MITF inhib 90, NOMO-1 viab 120
C=C[C@@]12COC(=O)C(=C)[C@@H]1[C@@H](O)[C@H](C(=C)C(=O)OC)[C@@H](O)C2	NOMO-1 viab 83
C[C@H](CO)N1C[C@H](C)[C@H](CN(C)Cc2ccc(-c3ccccc3)cc2)Oc2ccc(NC(=O)Nc3ccc(C(F)(F)F)cc3)cc2CC1=O	NOMO-1 viab 126.3
C[C@H]1CN([C@@H](C)CO)C(=O)c2cccc(NC(=O)c3ccc(-c4nccs4)cc3)c2O[C@H]1CN(C)C(=O)NC1CCCCC1	none
C[C@H]1CN([C@@H](C)CO)C(=O)Cc2cc(NS(C)(=O)=O)ccc2O[C@@H]1CN(C)Cc1ccc2c(c1)OCO2	none
COC(=O)c1cc(NC(=O)CSc2nc(C)cc(C)n2)cc(C(=O)OC)c1	NOMO-1 viab 113.8 (no result: Shh pathway inh)
C[C@@H]1CN([C@@H](C)CO)C(=O)Cc2cc(NS(=O)(=O)c3ccccc3)ccc2O[C@@H]1CN(C)Cc1ccc(Oc2ccccc2)cc1	none
C[C@H](CO)N1C[C@H](C)[C@H](CN(C)Cc2ccc(C(=O)Nc3ccccc3N)cc2)Oc2ccc(NS(=O)(=O)c3ccc(F)cc3)cc2C1=O	NOMO-1 viab 109 (no result: Shh pathway inh)
Cc1cc(Br)c2c(c1)C(O)(CC(=O)c1ccc(C)o1)C(=O)N2 (configuration not stated)	NOMO-1 viab inconclusive (no result: Shh pathway inh)
COC(=O)c1ccccc1NC(=O)C(C)NS(=O)(=O)c1ccc(C)cc1 (configuration not stated)	none (no result: Shh pathway inh)
C[C@H]1CN([C@@H](C)CO)C(=O)Cc2cc(NC(=O)Nc3ccc(C(F)(F)F)cc3)ccc2O[C@@H]1CN(C)Cc1ccc(Oc2ccccc2)cc1	none
C[C@@H]1CN([C@H](C)CO)C(=O)c2cc(NC(=O)NC3CCCCC3)ccc2O[C@H]1CN(C)Cc1ccc(Oc2ccccc2)cc1	NOMO-1 viab inconclusive (no result: Shh pathway inh)
C[C@@H]1CN([C@@H](C)CO)C(=O)c2cccc(NC(=O)Nc3ccc(C(F)(F)F)cc3)c2O[C@@H]1CN(C)Cc1ccc(Cl)c(Cl)c1	NOMO-1 viab inconclusive
C[C@H](CO)N1C[C@H](C)[C@H](CN(C)C(=O)Nc2ccccc2)Oc2ccc(NS(=O)(=O)c3ccc(Cl)cc3)cc2C1=O	none (no result: Shh pathway inh)
COc1ccc(S(=O)(=O)Nc2cccc3c2O[C@H](CN(C)Cc2ccncc2)[C@H](C)CN([C@@H](C)CO)C3=O)cc1	none
Cc1ccc(S(=O)(=O)NCC(=O)Nc2cccc(Cl)c2)cc1	none (no result: Shh pathway inh)
Cc1ccc(S(=O)(=O)NC(C)C(=O)Nc2ccc(Br)cc2)cc1 (configuration not stated)	none (no result: Shh pathway inh)
CC(C)NC(=O)Nc1ccc2c(c1)C(=O)N([C@@H](C)CO)C[C@@H](C)[C@H](CN(C)C(=O)Nc1cccc3ccccc13)O2	none
Cc1nnc(SCC(=O)Nc2ccc(Br)cc2)n1-c1ccccc1	none (no result: Shh pathway inh)
C=C(C)[C@@H]1Cc2c(ccc3c2O[C@H]2COc4cc(OC)c(OC)cc4[C@@]2(O)C3=O)O1	NOMO-1 viab 117
Cn1c(SCc2nc3ccccc3s2)nnc1-c1cccnc1	none (no result: Shh pathway inh)
C[C@@H]1CN([C@H](C)CO)C(=O)c2cc(N(C)C)ccc2O[C@@H]1CN(C)C(=O)NC1CCCCC1	none
CNC[C@@H]1Oc2c(NS(=O)(=O)c3ccccc3)cccc2C(=O)N([C@@H](C)CO)C[C@@H]1C	none
Cc1ccc(C(=O)Cn2c3c(sc2=N)CCCC3)cc1	Shh pathway inh 76.0, MITF inhib 88.2
COc1ccc(NC(=O)c2c(NC(=O)Cc3ccc(OC)c(OC)c3)sc3c2CCC3)cc1	none (no result: Shh pathway inh)
C[C@H]1CN([C@@H](C)CO)C(=O)Cc2cc(NC(=O)Nc3ccccc3)ccc2O[C@H]1CN(C)S(=O)(=O)c1ccc(Cl)cc1	NOMO-1 viab 113
CCN1C(=O)/C(=C2\C=Cc3ccccc3N2CC)N(C)C1=S	none
C[C@@H]1CN([C@@H](C)CO)C(=O)c2cc(NC(=O)Nc3ccc(F)cc3)ccc2O[C@H]1CN(C)C(=O)Nc1ccc(F)cc1	none
N#CCCCN1C(=O)C(O)(CC(=O)c2ccc(Br)s2)c2ccccc21 (configuration not stated)	none (no result: Shh pathway inh)
C[C@@H]1CN([C@H](C)CO)C(=O)c2cc(NC(=O)Cc3cn(C)c4ccccc34)ccc2O[C@H]1CN(C)Cc1ccc(Cl)c(Cl)c1	NOMO-1 viab inconclusive
C[C@@H]1CCCCO[C@@H](CN(C)C(=O)Nc2cccc3ccccc23)[C@@H](C)CN([C@H](C)CO)C(=O)c2cc(NS(=O)(=O)c3ccc(Cl)cc3)ccc2O1	NOMO-1 viab 101.5
CCCCN1C(=O)C(O)(CC(=O)c2ccccn2)c2ccccc21 (configuration not stated)	NOMO-1 viab 125.4 (no result: Shh pathway inh)
C[C@@H]1CN([C@H](C)CO)C(=O)Cc2cc(NC(=O)Cc3cn(C)c4ccccc34)ccc2O[C@@H]1CN(C)Cc1ccc2c(c1)OCO2	none
C[C@@H]1CN([C@@H](C)CO)C(=O)c2cccc(NS(=O)(=O)c3ccccc3)c2O[C@@H]1CN(C)Cc1ccc(C(=O)Nc2ccccc2N)cc1	NOMO-1 viab 129 (no result: Shh pathway inh)
C[C@@H]1CN([C@@H](C)CO)C(=O)c2cc(NC(=O)Nc3ccc(F)cc3)ccc2O[C@H]1CN(C)Cc1ccc(C(=O)O)cc1	none (no result: Shh pathway inh)
CC(=O)NCCOc1nc(N2CCCCC2)nc(N2CCOCC2)n1	none (no result: Shh pathway inh)
C[C@@H]1CN([C@@H](C)CO)C(=O)c2cc(NC(=O)Nc3ccccc3)ccc2O[C@@H]1CN(C)Cc1ccncc1	none (no result: Shh pathway inh)
C[C@@H]1CN([C@@H](C)CO)C(=O)c2cc(NC(=O)Cc3cn(C)c4ccccc34)ccc2O[C@H]1CN(C)Cc1ccc(-c2ccccc2)cc1	none
